The results in this text go back to ChEMBL document CHEMBL3988442, “University of Dundee, Small-Polar-MMV Screening Library” (2021).

The test system of this test is Leishmania donovani. The experiment in a line: Leishmania intramacrophage assay. It is filed as functional, organism-based. Details: scale not given: in the data most compounds retested in dose-response had high values.

The campaign covered roughly 69,000 compounds. About 1,000 (1.4%) showed an effect of 50% or more. Many of the other results were omitted from the sample, so strong results are more common in it than they were.

In the case of `NC(=O)c1ccc(N2CCCCC2)c(NC(=O)c2cc(F)ccc2F)c1`, for the setting “30.3 µM, […]”, the “Percent Effect” value was -1.673%.
Take `NC(=O)c1ccc(N2CCCCC2)c(NC(=O)c2cc(Br)ccc2F)c1`: the “Percent Effect” value (30 µM, 30.03 µM) is listed as 59.99%.
Turning to `NC(=O)c1ccc(N2CCCCC2)c(NC(=O)c2cc(Br)ccc2Cl)c1`, the “Percent Effect” value (30.3 µM, […]) stood at 19.23%.
The same measure, in the same setting: as for `Cc1nnsc1C(=O)N1CCCC(c2nccn2Cc2cscn2)C1` (centres undefined), the figure is -3.035%; as for `Cc1ccsc1CN1C[C@@H]2COC[C@]2(CNC(=O)c2ccco2)C1.O=C(O)C(F)(F)F`, 31.86%; as for `O=C(NC[C@]12COC[C@H]1CN(Cc1cccc(F)c1)C2)c1ccco1`, 61.24%.
As for `Cn1cc(CN2C[C@@H]3COC[C@]3(CNC(=O)c3ccco3)C2)cn1.O=C(O)C(F)(F)F`, where the note is “30.3 µM, […]”, the “Percent Effect” value was -2.896%.
For `CNC(=O)NCC(CO)Cc1ccccc1OC(F)(F)F` (centres undefined), the “Percent Effect” value (30.3 µM, […]) is on record as 7.334%.
For the molecule `CC(c1cccc(-c2ncc(C#N)c(N)n2)c1)N(C)C` (centres undefined), the “Percent Effect” value (30.3 µM, […]) is -18.48%.
For `CC(c1cccc(-c2ncccc2F)c1)N(C)C` (centres undefined), where the note is “30.3 µM, […]”, the “Percent Effect” value worked out at 42.01%.
On to `CC(c1cccc(-c2ncccc2C#N)c1)N(C)C` (centres undefined), for which the “Percent Effect” value (30.3 µM, […]) is on record as 54.7%.
Still for that read-out and setting: as for `Cc1cccc(C(=O)N2C[C@@H]3[C@H](CC(=O)Nc4cccnc4)[C@@H]3C2)n1.O=C(O)C(F)(F)F.O=C(O)C(F)(F)F`, the figure is 3.537%; as for `N#Cc1ccnc(N2CCN(C(=O)c3ccc4c(c3)CCO4)CC2)c1`, -46.75%; as for `Cc1nccc(-c2cccc(-c3ccn(CC4CCNC4)n3)c2)n1` (centres undefined), -9.02%.
As to `c1cc(-c2cncnc2)cc(-c2ccn(CC3CCNC3)n2)c1` (centres undefined), under “30.3 µM, […]”, the “Percent Effect” value is reported as 5.053%.
On the same count and under the same terms, in the case of `Cc1ccsc1-c1cccc(-c2ccn(CC3CCNC3)n2)c1` (centres undefined) it was 82.16%.
On the same count and under the same terms, as for `Cc1ccc(CN(C)C(=O)NCC(C)(C)CCS(C)(=O)=O)s1`, the figure is 20%; as for `CCNCc1ccc(OCc2ccc3c(c2)OCCO3)cc1.Cl`, 21.82%; as for `CCCNCc1ccc(OCc2ccc3c(c2)OCCO3)cc1.Cl`, 67.66%.
For `CNCc1ccc(OCc2ccc3c(c2)OCCO3)cc1.Cl`, for the setting “30.3 µM, […]”, the “Percent Effect” value worked out at 22.52%.
Same read-out and setting: in the case of `CN1CCC(c2nnc3ccc(C(=O)NC4CCCC4)cn23)C1.O=C(O)C(F)(F)F` (centres undefined) it was 23.32%.
In the case of `Fc1ccc2[nH]c(C3CCCN3CCc3ccccn3)nc2c1` (centres undefined), under “30 µM, 30.03 µM”, the “Percent Effect” value amounted to 50.9%.
As to `Fc1ccc2[nH]c(C3CCCN3CCCn3cccn3)nc2c1` (centres undefined), the “Percent Effect” value (30.3 µM, […]) is recorded as 2.015%.
For the molecule `O=C(CN1CCCC1c1nc2cc(F)ccc2[nH]1)NCc1ccccn1` (centres undefined), the “Percent Effect” value (30.3 µM, […]) is given as 34.7%.
`Cc1ccc(C(=O)N2C[C@@H]3COC[C@]3(COc3cccnc3)C2)cn1`: the “Percent Effect” value (30 µM, 30.03 µM) is on record as 15.47%.
For the molecule `CC1CN(CC(=O)Nc2ccncc2)CCN1c1nccs1` (centres undefined), the “Percent Effect” value (30 µM) is recorded as 51.62%.
For the molecule `CC1CN(CC(=O)Nc2nncs2)CCN1c1nccs1` (centres undefined), the “Percent Effect” value (30 µM, 30.03 µM) came out at 5.617%.
Same read-out and setting: as for `CC1CN(CC(=O)Nc2cccnc2)CCN1c1nccs1` (centres undefined), the figure is 19.22%.
On to `CN(Cc1csc(-c2cccs2)n1)Cc1ncccc1C(=O)O`, for which the “Percent Effect” value (30.3 µM, […]) is reported as 21.95%.
Take `CN(Cc1csc(-c2cccs2)n1)Cc1cccnc1N`: the “Percent Effect” value (30.3 µM, […]) was 54.27%.
Still for that read-out and setting: in the case of `Cc1nc(CN(C)Cc2csc(-c3cccs3)n2)co1` it was 17.38%; in that of `Cc1cc(C)nc(N2CCC(c3cccc(CCC(=O)O)n3)CC2)n1`, -9.293%.
Turning to `COc1ccc(CN2CCc3ncnc(C4CCOC4)c3CC2)cc1.O=C(O)C(F)(F)F` (centres undefined), the “Percent Effect” value (30 µM, 30.03 µM) came out at 20.96%.
As to `CCOCc1ccccc1NC(=O)NC1CCN(C2CCCC2)C1` (centres undefined), the “Percent Effect” value (30.3 µM, […]) is recorded as -2.945%.
On to `CN(C)c1ncc(CN2CCOC(C(=O)Nc3ccccc3)C2)cn1` (centres undefined), for which the “Percent Effect” value (30 µM, 30.03 µM) was -7.564%.
Same read-out and setting: in the case of `Cc1cc(C)c(CNC(=O)N2CCCC2c2cccn2C)c(=O)[nH]1` (centres undefined) it was 13.7%.
As for `C[C@@H](CO)NC(=O)c1ccc2nc(NS(C)(=O)=O)sc2c1`, the “Percent Effect” value (30.3 µM, […]) turned out to be 55.63%.
Same read-out and setting: in the case of `CSCC[C@@H](CO)NC(=O)c1ccc2nc(NS(C)(=O)=O)sc2c1` it was -13.25%; in that of `CC(CO)NC(=O)c1ccc2[nH]/c(=N\S(C)(=O)=O)sc2c1` (centres undefined), -35.22%; in that of `CC(C)c1nn(C)c(N(C)C)c1CNC1CCCOc2ccccc21` (centres undefined), 11.28%.
On the same count and under the same terms, as for `Cc1c(C(=O)N2CCN(C)CC2)n(C)c2ccc(Cl)cc12`, the figure is 11.88%; as for `Cc1c(C(=O)N2CCC(N3CCCCC3)CC2)n(C)c2ccc(Cl)cc12`, 83.29%; as for `Cc1c(C(=O)N2CCOCC2)n(C)c2ccc(Cl)cc12.Cl`, 19.33%.
On to `CCCC(C(=O)NC1CCN(S(C)(=O)=O)CC1)n1cccc1` (centres undefined), for which, where the note is “30.3 µM, […]”, the “Percent Effect” value is on record as 18.03%.
Same read-out and setting: as for `CCCOc1cc(C)ccc1NC(=O)NCCNC(=O)C(C)C`, the figure is -16.43%; as for `O=C(Cc1nc(-c2ccncc2)n[nH]1)NCCCN1CCOCC1`, 58.11%; as for `O=C(NCCc1cccs1)[C@H]1CO[C@H]2CCN(CC3CC3)C[C@H]2C1.O=C(O)C(F)(F)F`, 18.2%.
Take `O=C(N1CCOCC1)N1CCc2ncnc(NC3CCC3)c2CC1.O=C(O)C(F)(F)F`: under “30.3 µM, […]”, the “Percent Effect” value is 14.85%.
On to `Cc1cnn(CCNCC(O)c2ccc(F)c(F)c2)c1` (centres undefined), for which the “Percent Effect” value (30.3 µM, […]) was -10.99%.
